PubChem BioAssay (Tox21)
Inconclusive results are not listed. Where a call stands in place of a potency, no number is given. Some structures have more than one record in an assay (separate samples or runs), and their calls can disagree. Activity calls are given as the source filed them. The call rests on the fitted dose curve.

Target: Peroxisome proliferator-activated receptor gamma (Homo sapiens) (UniProt P37231)
Assay: qHTS assay to identify small molecule antagonists of the peroxisome proliferator-activated receptor gamma (PPARg) signaling pathway (AID 743191); further: nearly all actives have a fitted effect of over 30% in size
Conditions: HEK293H PPARg-UAS-bla, beta-lactamase ratio, antagonist, 17 h; series mostly up to 62.6 µM; ratio activity, negative = inhibition: at the top concentration
Description: U.S. Tox21 Program National Center for Advancing Translational Sciences [NCATS] NIH Chemical Genomics Center [NCGC] U.S. Environmental Protection Agency [EPA] National Institutes of Environmental Health Sciences [NIEHS] National Toxicology Program [NTP] U.S. Food and Drug Administration [FDA] Tox21 Assay Overview: The peroxisome proliferator-activated receptors (PPARs) are lipid-activated transcription factors of the nuclear receptor superfamily with three distinct subtypes namely PPAR alpha, PPAR delta (also called PPAR beta) and PPAR gamma (PPARg). All these subtypes heterodimerize with Retinoid X receptor (RXR) and these heterodimers regulate transcription of various genes. PPAR-gamma receptor (glitazone receptor) is involved in the regulation of glucose and lipid metabolism. To identify the compounds that inhibit PPAR-gamma signaling, GeneBLAzer PPAR gamma UAS-bla HEK293H cell line (Invitrogen, Carlsbad, CA, USA) containing a beta-lactamase reporter gene under control of an Upstream Activator Sequence (UAS) was used to screen the Tox21 compound library.
Tox21 Assay Protocol Summary: PPARg-bla cells were dispensed at 3000 cells/6uL/well in 1536-well black wall/clear bottom plates using a Multidrop Combi (Thermo Fisher Scientific, Waltham, MA) dispenser. After the assay plates were incubated at 37C and 5% CO2 for 5 h, 23 nL of compounds dissolved in DMSO, positive controls or DMSO only was transferred to the assay plate by a Pintool station (Kalypsys, San Diego, CA). The assay plates were incubated at 37C for 17 h. After 1 uL of LiveBLAzerTM B/G FRET substrate was added using a Bioraptr Flying Reagent Dispenser (FRD) workstation (Beckman Coulter, Indianapolis, IN, USA), the plates were incubated at room temperature for 1 h, and fluorescence intensity was measured by an Envision plate reader (PerkinElmer, Shelton, CT).
Potency means the concentration at half of the fitted maximal effect.

Sequence of Peroxisome proliferator-activated receptor gamma (Homo sapiens) (P37231 whole entry, looked up): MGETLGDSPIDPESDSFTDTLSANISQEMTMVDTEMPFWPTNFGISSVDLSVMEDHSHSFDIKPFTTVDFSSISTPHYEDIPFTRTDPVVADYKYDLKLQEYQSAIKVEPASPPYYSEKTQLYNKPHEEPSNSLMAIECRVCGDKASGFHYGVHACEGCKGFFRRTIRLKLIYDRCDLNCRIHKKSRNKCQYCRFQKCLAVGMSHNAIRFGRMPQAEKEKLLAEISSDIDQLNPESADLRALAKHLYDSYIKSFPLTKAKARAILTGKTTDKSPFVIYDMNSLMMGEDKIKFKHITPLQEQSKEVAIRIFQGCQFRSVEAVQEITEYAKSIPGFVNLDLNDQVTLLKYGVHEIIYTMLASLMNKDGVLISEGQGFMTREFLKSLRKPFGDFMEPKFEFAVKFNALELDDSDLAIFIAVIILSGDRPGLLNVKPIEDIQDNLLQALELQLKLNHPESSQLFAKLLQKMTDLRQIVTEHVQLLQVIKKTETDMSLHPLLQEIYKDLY

**Q.** Which Potency does the source give for CCC(C)(O)CCCC(C)C (stereo not given) here?
**A.** Its Potency is “inactive”.

**Q.** How did the Potency turn out when CCOCCOCCO was run?
**A.** The Potency was “inactive”.

**Q.** Which Potency does the source give for O=C(/C=C/C=C/c1ccc2c(c1)OCO2)N1CCCCC1 here?
**A.** The Potency was 43.7 µM (active).

**Q.** For Cc1cccc([N+](=O)[O-])c1C, which “ratio activity, negative = inhibition” value is on record?
**A.** Its value is 9.64% [at 81.1 µM] (inactive).

**Q.** C[Si](C)(C)O[Si](C)(C)C was tested. Which Potency did it give?
**A.** Its Potency is “inactive”.

**Q.** O=C(c1ccccc1)c1ccccc1O was tested. Which Potency did it give?
**A.** Its Potency is “inactive”.

**Q.** How did the Potency turn out when CCCCC(CC)COC(=O)c1ccc(N(C)C)cc1 (stereo not given) was run?
**A.** Its Potency is “inactive”.

**Q.** CN(C)CCN(Cc1cccs1)c1ccccn1 was tested. Which Potency did it give?
**A.** The Potency was “inactive”.

**Q.** With CCCCCCCCCCCO as the compound, how does the “ratio activity, negative = inhibition” value read?
**A.** Its value is 3.45% [at 81.1 µM] (inactive).

**Q.** For NNc1ccc(C(=O)O)cc1, which Potency is on record?
**A.** Its Potency is “inactive”.

**Q.** With CC1=CCC(C(C)(C)O)CC1 (stereo not given) as the compound, how does the Potency read?
**A.** Its Potency is “inactive”.

**Q.** With NC=O as the compound, how does the Potency read?
**A.** The Potency was “inactive”.

**Q.** O=[N+]([O-])c1ccc2c(c1)Cc1ccccc1-2 was tested. Which “ratio activity, negative = inhibition” value did it give?
**A.** The value was 10.9% (inactive).

**Q.** How did the “ratio activity, negative = inhibition” value turn out when COC(=O)Nc1nc2ccc(S(=O)c3ccccc3)cc2[nH]1 (stereo not given) was run?
**A.** Its value is -0.0113% (inactive).

**Q.** Which “ratio activity, negative = inhibition” value does the source give for CCC(C)OC(=O)c1ccc(O)cc1 (stereo not given) here?
**A.** Its value is 14.1% [at 81.1 µM] (inactive).

**Q.** With CC(C)Oc1ccc2c(=O)c(-c3ccccc3)coc2c1 as the compound, how does the “ratio activity, negative = inhibition” value read?
**A.** Its value is 2.32% (inactive).

**Q.** How did the Potency turn out when COc1ccc(C(=O)CC(=O)c2ccc(C(C)(C)C)cc2)cc1 was run?
**A.** The Potency was “inactive”.

**Q.** O=Cc1ccccc1O was tested. Which Potency did it give?
**A.** The Potency was “inactive”.

**Q.** Which Potency does the source give for OCCO here?
**A.** Its Potency is “inactive”.

**Q.** COC(=O)CCC(=O)OC was tested. Which “ratio activity, negative = inhibition” value did it give?
**A.** The value was 6.77% [at 81.1 µM] (inactive).

**Q.** CC(C)OC=O was tested. Which Potency did it give?
**A.** Its Potency is “inactive”.

**Q.** O=S(=O)(O)c1ccc(O)cc1 was tested. Which Potency did it give?
**A.** Its Potency is “inactive”.

**Q.** For COC(C)COC(C)COC(C)CO (stereo not given), which “ratio activity, negative = inhibition” value is on record?
**A.** The value was 2.85% (inactive).

**Q.** With COC(=O)c1ccccc1 as the compound, how does the “ratio activity, negative = inhibition” value read?
**A.** The value was -4.75% (inactive).

**Q.** For CCOC(=O)C(C#N)=C(c1ccccc1)c1ccccc1, which Potency is on record?
**A.** Its Potency is 49 µM (active) and inactive.

**Q.** With CN1C(C(=O)Nc2ccccn2)=C(O)c2ccccc2S1(=O)=O as the compound, how does the “ratio activity, negative = inhibition” value read?
**A.** Its value is -23% [at 81.1 µM] (inactive).

**Q.** Which “ratio activity, negative = inhibition” value does the source give for COc1ccc(OC)c(C(O)CNC(=O)CN)c1 (stereo not given) here?
**A.** Its value is 9.8% (inactive).

**Q.** For CCCCC(CC)COP(=O)(OCC(CC)CCCC)OCC(CC)CCCC (stereo not given), which Potency is on record?
**A.** The Potency was “inactive”.

**Q.** With CCC(C)c1ccccc1O (stereo not given) as the compound, how does the Potency read?
**A.** The Potency was “inactive”.

**Q.** Which “ratio activity, negative = inhibition” value does the source give for Nc1ncn([C@@H]2O[C@H](CO)[C@@H](O)[C@H]2O)c(=O)n1 here?
**A.** Its value is 13.2% (inactive).

**Q.** For CC(CCC(=O)O)(c1ccc(O)cc1)c1ccc(O)cc1, which Potency is on record?
**A.** Its Potency is “inactive”.

**Q.** For CCCCOCCOCCO, which “ratio activity, negative = inhibition” value is on record?
**A.** Its value is 11.6% (inactive).

**Q.** How did the “ratio activity, negative = inhibition” value turn out when O=C(c1ccccc1)c1ccc(O)cc1O was run?
**A.** Its value is 9.23% (inactive).

**Q.** For Brc1cc(Oc2cc(Br)c(Br)c(Br)c2Br)c(Br)c(Br)c1Br, which “ratio activity, negative = inhibition” value is on record?
**A.** Its value is 10.2% (inactive).

**Q.** CC(=O)C1(C)CC2=C(CCCC2(C)C)CC1C (stereo not given) was tested. Which Potency did it give?
**A.** The Potency was “inactive”.

**Q.** With S=C(NC1CCCCC1)NC1CCCCC1 as the compound, how does the Potency read?
**A.** The Potency was “inactive”.

**Q.** For CCCCNS(=O)(=O)c1ccccc1, which “ratio activity, negative = inhibition” value is on record?
**A.** The value was -15.7% (inactive).

**Q.** Cc1ccc2c(n1)Oc1ccc(C(C)C(=O)OCC(=O)N(C)C)cc1C2 (stereo not given) was tested. Which Potency did it give?
**A.** The Potency was “inactive”.

**Q.** With CC(=O)CC/C=C(\C)CCC=C(C)C as the compound, how does the Potency read?
**A.** Its Potency is “inactive”.

**Q.** For COc1cc([C@@H]2c3cc4c(cc3[C@H](O)[C@H]3COC(=O)[C@H]23)OCO4)cc(OC)c1OC, which Potency is on record?
**A.** The Potency was “inactive”.
